Shown is part of a subset that was picked to be rich in hits.
Pf Dd2 growth: inhibitors of Plasmodium falciparum Dd2 growth | P. falciparum Dd2 growth, SYBR Green, 72 h | Potency, µM (highest dose often 28.9 µM), usual class: inhibitors | 4.3% of 120,000 active | AID 1347417; active = well fitted inhibition curve with a large enough effect; also: nearly all actives have a fitted effect of over 65% in size
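Infected erythrocytes (Dd2, 0.3% parasitemia, 2.5% hematocrit final) are added to compound in RPMI-1640/Albumax II medium, grown 72 h at 37C in low oxygen, then lysed with saponin/Triton-X containing SYBR Green and read by fluorescence.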
Large screens that a line does not name were inactive.

O=C(NCc1ccccc1)c1ccc(CSc2nc3cccnc3n2Cc2ccccc2)cc1	none
COc1ccc(-c2noc(CSc3nnc(C)n3-c3ccc(OC)cc3)n2)cc1	none
COc1ccc(CN2C[C@@H](C(N)=O)[C@H](c3nc(C)no3)C2)cc1Cn1cccn1	none
O=C(c1ccc2c(c1)N(Cc1ccccc1)C(=O)c1ccccc1S2(=O)=O)N1CCCCCC1	Pf Dd2 growth 3.98µM
COc1ccc(CC(=O)N2CC[C@H]3CC(=O)N(Cc4cccnc4)CC[C@H]3C2)cc1	none
COc1ccccc1CC(=O)N1CCCc2ncc(C(=O)N3CCCC[C@@H]3c3ccccc3)cc21	Pf Dd2 growth 11µM
CCOC(=O)c1sc2ccccc2c1S(=O)(=O)Nc1ccc(C(C)=O)cc1	none
O=C1N(c2ccccc2)c2ccccc2C12CCN([S+](=O)([O-])c1ccccc1)C2 (stereo not given)	Pf Dd2 growth 7.94µM
Cc1ccccc1C(=O)N[C@H]1[C@H](O)[C@H](O)C[C@@H]1c1ccc(C(F)(F)F)cc1	Pf Dd2 growth 3.5µM
Cc1nnc2ccc(N3CCC(C)CC3)nn12	none
CCSc1nn(CC(=O)Nc2ccc(C(=O)OC)cc2)c(N)c1S(=O)(=O)c1ccc(C)cc1	none
CCCn1cc(-c2ccncc2)cc1C(=O)NCc1ccc(C)o1	none
Cc1noc(C)c1C(=O)N1CCC2(CC1)CC(c1ccccc1)C(=O)N2C (stereo not given)	none
Cc1ccc(Cl)cc1-n1nc(-c2c(C)nc3scc(CC(=O)NCCC(C)C)n3c2=O)cc1C	Pf Dd2 growth 7.9µM
Cn1ccc2c(C(=O)NCCc3cnc[nH]3)nc(-c3cccc(CO)c3)cc21	none
CCOC(=O)c1nc(Nc2cccc(C)c2)c2ccccc2n1	none
Cn1cc(-c2cnc(Nc3ccncc3)c3c2CCO3)cn1	none
COc1ccc(C2c3[nH]c4ccc(OC)cc4c3CCN2C(=O)Nc2ccccc2)cc1 (stereo not given)	Pf Dd2 growth 6.3µM
CNC(=O)N1CCc2nc(N(C)C)[nH]c(=O)c2CC1	none
COCCCNC(=O)c1cnc2sc(N3CCCCCC3)nn2c1=O	none
CNC(=O)[C@@H]1CN(C(=O)CCc2c(C)noc2C)C[C@H]1c1n[nH]c(C)n1	none
Cc1cc2cc(-c3c(C)noc3C)nc(NCC3CC3)c2o1	none
COc1ccc2sc(N(Cc3cccnc3)C(=O)CCc3ccccc3)nc2c1	none
COc1ccc(-c2nc3nc(C)cc(Nc4cccc(C(F)(F)F)c4)n3n2)cc1	none
CC(C)OCCCNC(=O)CCCn1c(SCC(=O)c2ccc(F)cc2)nc2c(sc3ccccc32)c1=O	none
COc1ccc(CN2CCn3c(nn(-c4ccc(C(F)(F)F)cc4)c3=O)C2)cc1	none
O=C(/C=C\c1ccc2c(c1)OCO2)NC1CC(=O)N(c2ccccc2)C1 (stereo not given)	none
CCN(CC)Cc1cnc2c(C(=O)NC3CCC3)cnn2c1	none
Cc1ccc(C(=O)N2C[C@@H](Oc3ccccc3)C[C@H]2C(=O)NC2CC2)s1	none
COC(=O)CC1Oc2ccc(F)cc2-n2cc(-c3ccc(Cl)cc3)nc21 (stereo not given)	Pf Dd2 growth 11.2µM
COc1ccc2nc(NC(=O)Cn3nc4c(cc3=O)CCCC4)sc2c1	none
CC(C)Oc1cccc2c1c(NC(=O)C1CCN(C)C1)nn2Cc1ccccc1 (stereo not given)	Pf Dd2 growth 2.2µM
CC(=O)N1CCN(c2ccc3nnc(-c4cc(C(=O)N(C)C)ccn4)n3n2)CC1	none
Fc1ccccc1-c1cc2c(cn1)CN(Cc1ccncc1)CCN2	none
O=C(c1ccc(Cl)cc1)N1CCC(n2cc(-c3nc(-c4ccccc4)no3)nn2)C1 (stereo not given)	none
COc1ccc([C@H]2C[C@@H](O)[C@@H](O)[C@@H]2NS(=O)(=O)c2ccc(C#N)cc2)cc1	none
Cc1ccc(COC(=O)c2[nH]c3c(c2C)C(=O)CC(c2ccc(Cl)cc2)C3)cc1 (stereo not given)	none
O=C(c1ccccc1F)N1CCN(C(=O)N2CC3CC(C2)[C@H]2CCCC(=O)N2C3)CC1 (stereo not given in full)	none
COc1ccc(-n2nc(C3CCCN(Cc4cccc5ccccc45)C3)[nH]c2=O)cc1 (stereo not given)	none
Cc1ccc(NC(=O)C2CCCN(C(=O)c3cnn(-c4ccc(F)cc4)c3-n3cccc3)C2)c(Cl)c1 (stereo not given)	none
CCOc1ccc(CN2C(=O)c3ccccc3Sc3ccc(C(=O)NCCc4ccccc4)cc32)cc1	none
Cc1ccc(-c2cc3c(=O)n(CCNC(=O)c4cc(Cl)ccc4F)ccn3n2)c(C)c1	none
COC(=O)CSc1ncc2c(n1)-c1ccccc1N(Cc1ccccc1C)S2(=O)=O	none
CCc1nncn1C1CCN(S(=O)(=O)c2cccs2)C1 (stereo not given)	none
COCCNc1ncc(-c2cccc(C(C)=O)c2)c2c1OCC2	none
COc1ccc2[nH]c(C(=O)N3CCN4CCS(=O)(=O)N(C5CC5)C(=O)C4C3)cc2c1 (stereo not given)	none
O=C(c1cccc2[nH]ccc12)N1CC[C@@H]2COCCN(Cc3ccncc3)[C@@H]2C1	none
CC(=O)Nc1ccc(NC(=O)c2cccc(CN3CCCC(C#N)C3)c2)cc1 (stereo not given)	none
COC1CCC12CCN(C(=O)c1ccc(C)nc1)CC2 (stereo not given)	none
CCn1cc(CN2CCN(Cc3ccccc3)CC2)ccc1=O	none
COc1cccc(S(=O)(=O)N2CCC3(CC2)CC(OCC2CC2)CCO3)c1 (stereo not given)	none
COc1ccccc1NC(=O)CN1C(=O)C2(SCC(=O)N2c2ccc(C)c(C)c2)c2ccccc21 (stereo not given)	Pf Dd2 growth 10µM
CN(Cc1cn(-c2ccccc2)nn1)Cc1nccn1Cc1ccccc1	none
Cc1ncsc1CN1CCCC(c2nc(-c3cccnc3)no2)CCNC(=O)CC1 (stereo not given)	none
CC1(C(=O)NCC2CC2)CCCc2cnc(Nc3ccccc3)nc21 (stereo not given)	none
COc1cccc2c1OCC(CNC(=O)CCc1c(C)noc1C)C2 (stereo not given)	none
CCc1ccc(NC(=O)Cn2c(N3CCN(c4ccccc4)CC3)nc(C)cc2=O)cc1	none
COc1cc(C(=O)NCC(c2cccnc2)N2CCc3ccccc3C2)cc(OC)c1OC (stereo not given)	none
Cc1cccc(S(=O)(=O)c2cn(Cc3ccccc3)c3cc(N4CCCC(C)C4)c(F)cc3c2=O)c1 (stereo not given)	none
CCCCOc1c(CNC(C)c2ncccc2C)cccc1OC (stereo not given)	Pf Dd2 growth 5.6µM
COC(=O)c1sc2c(c1C)c(=O)n(-c1ccccc1)c(=O)n2CC(=O)Nc1cccc(C)c1	Pf Dd2 growth 11µM
CCOC(=O)c1ccccc1NC(=O)CN1C(=O)CC(c2ccco2)Sc2ccccc21 (stereo not given)	none
COc1ccc(-c2cc3c(ccn3C)c(C(=O)NCCc3cnc[nH]3)n2)cn1	none
COCCN1C(=O)CC[C@]2(C(=O)NCc3cccc(C)c3)CCCC[C@@H]12	none
COCCN1CCCN(C(=O)c2cc(C)ccc2C)c2ccccc21	Pf Dd2 growth 10µM
O=C(OCC1CCCO1)c1ccc2c(c1)N(Cc1ccccc1Cl)C(=O)c1ccccc1S2(=O)=O (stereo not given)	Pf Dd2 growth 8.91µM
CCOC(=O)c1ccc(N2C(=O)c3n[nH]c(-c4cccs4)c3C2c2cccc(OC)c2)cc1 (stereo not given)	Pf Dd2 growth 3.55µM
Cc1noc(-c2ccn3c(CNC(=O)c4ccccc4Cl)nnc3c2)n1	Pf Dd2 growth 0.28µM
CCOC(=O)c1c(C)oc2nc(C)nc(NCC3CCN(Cc4cc(C)ccc4C)CC3)c12	none
Cc1ccc(C)c(C(=O)N[C@@H]2CN(Cc3ccccn3)C[C@H]2CN(C)C)c1	none
CC1(CNc2ccccc2)COc2ccc(C(=O)NC3CCC(O)CC3)cc2N1 (stereo not given)	none
CCCOC(=O)c1c(NC(=O)c2nc3ncccn3n2)sc(C(N)=O)c1C	none
Cc1ncc(C)c(N2C[C@H](NC(=O)CCC(F)(F)F)[C@@H](C(C)C)C2)n1	none
CC(=O)N1CCCc2cc(S(=O)(=O)N3CCCCC3)ccc21	none
Cc1cnc(CC2CCCN(C(=O)Cc3ccccc3)C2)n1C(C)C (stereo not given)	Pf Dd2 growth 4.5µM
COc1ccc(C2C=C(c3ccccc3)Nc3nc(NS(=O)(=O)c4ccc(C)cc4)nn32)cc1 (stereo not given)	none
Cc1cccc(C)c1NC(=O)c1nc(S(C)(=O)=O)ncc1N(Cc1ccc(F)cc1)Cc1ccco1	none
